# Screening data: PubChem, National Center for Advancing Translational Sciences (NCATS)
# This is one part of a sample in which hits are shown more often than they occur.
# TbPYK inhibitor – T. brucei pyruvate kinase inhibition; Q57TT1; TbPYK enzyme, Kinase-Glo Plus ATP luminescence, 45 min; Potency, µM (titrated, usually from 76.8 µM), for the others: at the highest dose activity, negative = inhibition, most hits filed as inhibitors; 410,000 compounds, 0.12% hits; also: potency is read from the fitted curve at half-maximal effect; % is scaled to controls: 0 for no effect and ±100 for the full control effect; nearly all actives have a fitted effect of over 50% in size
#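 Luminescent Kinase-Glo Plus end-point after 45 min room-temperature reaction of T. brucei pyruvate kinase started with 130 uM ADP (final). Buffer TEA 50 mM pH 7.2 with KCl, MgCl2, BSA, Tween-20; titration-based qHTS with fitted concentration-effect curves.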
# Shiga toxin inh – inhibitors of Shiga toxin in Vero cells; Vero cells, Shiga toxin protein synthesis inhibition reporter; inhibition, % at 38.7 µM; 290,000 compounds, 9.2% hits; in the data active = inhibition mostly above about 28%, no sharp cut-off; inactive = mostly below about 43%; also: 0% is about no effect
# LmPK inhibitor – LmPK (Leishmania mexicana) enzyme inhibition | Q27686 | purified LmPK, Kinase-Glo ATP luminescence, 1 h | Potency, µM (series often up to 57.5 µM), for the others: at the highest dose activity change, negative = inhibition, actives largely listed as inhibitors | 290,000 compounds, 0.37% hits | AID 1721; also: potency is read from the fitted curve at half-maximal effect; % is scaled to controls: 0 for no effect and ±100 for the full control effect
# Target sequence (Q27686 whole entry, looked up): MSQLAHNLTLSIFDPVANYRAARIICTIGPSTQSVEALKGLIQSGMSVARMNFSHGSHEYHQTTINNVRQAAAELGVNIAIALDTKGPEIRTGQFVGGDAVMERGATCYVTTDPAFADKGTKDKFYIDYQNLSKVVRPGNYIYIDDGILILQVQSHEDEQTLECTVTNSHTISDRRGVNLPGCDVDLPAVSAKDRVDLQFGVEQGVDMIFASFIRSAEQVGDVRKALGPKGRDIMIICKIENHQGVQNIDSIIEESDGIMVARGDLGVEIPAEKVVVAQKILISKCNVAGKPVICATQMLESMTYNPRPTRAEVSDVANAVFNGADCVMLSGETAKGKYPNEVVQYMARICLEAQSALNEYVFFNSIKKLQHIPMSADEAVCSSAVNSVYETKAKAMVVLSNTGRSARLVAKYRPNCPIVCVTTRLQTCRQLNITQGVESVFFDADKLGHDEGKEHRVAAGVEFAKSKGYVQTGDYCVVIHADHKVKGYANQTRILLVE
#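 Pyruvate kinase activity monitored as ATP production (luciferase luminescence). Conditions: 0.1 nM enzyme, 0.5 mM PEP, 0.1 mM ADP, 1 h, RT; normalized against uninhibited and no-enzyme wells.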
# Cycloheximide cs – affects cycloheximide protein synthesis inhibition readout, counter-screen; 300,000 compounds, 12% hits; AID 2314; max response, %; cell reporter, cycloheximide protein synthesis inhibition counterscreen; in the data active = max response mostly above about 13%, no sharp cut-off; inactive = mostly below about 14%; also: read at 38.3 µM for the half of the compounds with a filed dose; 0% is about no effect
# Sm TGR block – S. mansoni TGR enzyme inhibition; Q962Y6; purified TGR, DTNB reduction, TNB absorbance 405 nm; Potency, µM (highest dose often 114 µM), for inactives: top-dose activity change, negative = inhibition, most hits filed as inhibitors; 360,000 compounds, 3% hits; AID 485364; also: potency is read from the fitted curve at half-maximal effect; % is scaled to controls: 0 for no effect and ±100 for the full control effect; nearly all actives have a fitted effect of over 60% in size
#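 Kinetic colorimetric format: TGR-catalysed, NADPH-driven DTNB reduction monitored via TNB absorbance. Enzyme dispensed at 20 nM; compound exposure 15 min at room temperature before reaction start.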
# Giardia FBPA inh-1 – Giardia lamblia aldolase inhibition | purified Giardia FBPA | Potency, µM (series often up to 59.6 µM), for inactives: at the top dose activity, negative = inhibition, hits mostly inhibitors | A8B2U2 | 290,000 compounds, 0.71% hits; also: potency is read from the fitted curve at half-maximal effect; % is scaled to controls: 0 for no effect and ±100 for the full control effect; nearly all actives have a fitted effect of over 55% in size
# Target sequence (A8B2U2 whole entry, looked up): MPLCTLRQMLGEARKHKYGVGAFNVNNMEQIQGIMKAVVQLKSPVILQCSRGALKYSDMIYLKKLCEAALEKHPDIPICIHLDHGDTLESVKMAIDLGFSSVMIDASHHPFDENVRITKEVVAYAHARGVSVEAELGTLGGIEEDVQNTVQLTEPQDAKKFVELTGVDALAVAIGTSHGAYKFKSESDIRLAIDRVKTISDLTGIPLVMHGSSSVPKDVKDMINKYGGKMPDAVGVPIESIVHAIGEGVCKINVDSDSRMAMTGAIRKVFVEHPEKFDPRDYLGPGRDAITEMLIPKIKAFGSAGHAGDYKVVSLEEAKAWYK
#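 40 nM FBPA preincubated 10 min at RT with compound (up to 57.5 uM final), then substrate plus GAPDH/TPI/NAD/arsenate coupling and diaphorase/resazurin added. Fluorescence read after 20 min at RT, 525/598 nm.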
# Giardia growth – Giardia lamblia growth inhibition; shares compounds with Giardia FBPA inh-1; Giardia lamblia trophozoite growth inhibition; Potency, µM (top dose mostly 57.5 µM), for inactives: at the highest dose activity change, negative = inhibition, hits mostly inhibitors; 1,500 compounds, 5% hits;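 also: potency is read from the fitted curve at half-maximal effect; trophozoites exposed to compound for 48 h at 37 °C; % is scaled to controls: 0 for no effect and ±100 for the full control effect; nearly all actives have a fitted effect of over 70% in size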
# Mammalian tox – counter-screen for Giardia aldolase inhibitors: mammalian cell toxicity; shares compounds with Giardia FBPA inh-1; mammalian cell viability counter-screen, qHTS; Potency, µM (doses to about 57.5 µM), inactives show at the highest dose viability change, negative = toxicity, actives largely listed as inhibitors; 1,500 compounds, 4% hits; AID 2786;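 also: Chinese hamster ovary cells used as mammalian cytotoxicity surrogate; viability measured as cellular ATP by luminescence; potency is read from the fitted curve at half-maximal effect; compound exposure lasted 48 h before reading; % is scaled to controls: 0 for no effect and ±100 for the full control effect; nearly all actives have a fitted effect of over 60% in size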
# Giardia FBPA inh-2 – confirmation of Giardia fructose-bisphosphate aldolase inhibitors | shares compounds with Giardia FBPA inh-1 | Potency, µM (series often up to 57.5 µM), inactives show at the highest dose activity change, negative = inhibition, usual class: inhibitors | AID 2787 | purified Giardia aldolase enzyme activity, qHTS | 1,500 compounds, 5% hits; also: potency is read from the fitted curve at half-maximal effect; % is scaled to controls: 0 for no effect and ±100 for the full control effect; nearly all actives have a fitted effect of over 45% in size
# Rabbit FBPA inh – blocks rabbit muscle aldolase in Giardia aldolase selectivity test; shares compounds with Giardia FBPA inh-1; Rabbit muscle FBPA enzyme inhibition, selectivity counter-screen; Potency, µM (series often up to 57.5 µM), for inactives: at the top dose activity, negative = inhibition, hits mostly inhibitors; 1,500 compounds, 4% hits; AID 2794; also: potency is read from the fitted curve at half-maximal effect; % is scaled to controls: 0 for no effect and ±100 for the full control effect; nearly all actives have a fitted effect of over 60% in size
# GAPDH counter – counter-screen for Giardia aldolase inhibitors: GAPDH coupling enzyme; GAPDH coupling enzyme counterscreen, biochemical, qHTS; Potency, µM (doses to about 57.5 µM), inactives show at the top dose activity change, negative = inhibition, most hits filed as inhibitors; AID 2795; 1,500 compounds, 6% hits; shares compounds with Giardia FBPA inh-1; also: potency is read from the fitted curve at half-maximal effect; % is scaled to controls: 0 for no effect and ±100 for the full control effect; nearly all actives have a fitted effect of over 55% in size
# Active calls of the source: *; ? = inconclusive; nt = no result shown; [ ] = dose if it differs, or a comment. Unless noted, calls follow the shape of the dose curve; as a rule, active = well fitted curve in the direction sought with a large enough effect; inconclusive = small, poorly fitted or top-dose-only effect, or another doubt; inactive = no such curve, though single readings can be large; an effect the other way counts as inactive or inconclusive.
SMILES,TbPYK inhibitor,Shiga toxin inh,LmPK inhibitor,Cycloheximide cs,Sm TGR block,Giardia FBPA inh-1,Giardia growth,Mammalian tox,Giardia FBPA inh-2,Rabbit FBPA inh,GAPDH counter
CCOC(=O)C1=C(O)/C(=C/c2ccc(CNC(=O)C(=O)Nc3ccc(C)cc3)o2)N=C1C,-10%,-10,-4%,0,18µM*,4.5µM*,?,?,-28%,-13%,6%
Nc1nnnn1/N=C/c1cccc(O)c1,0%,7,-2%,6,-1%,1%,nt,nt,nt,nt,nt
COc1ccc(C2=CC(c3ccc(F)cc3)n3nnnc3N2)cc1 (stereo not drawn),-1%,30,9%,13,7%[11.4 µM],-9%,nt,nt,nt,nt,nt
CC(=O)Nc1cc(OC(C)=O)c2nonc2c1OC(C)=O,-5%,-18,15%,-2,8.9µM*,0.045µM*,?,16µM*,3.5µM*,4.5µM*,2µM*
Cc1ccccc1NC(=O)Cn1nc(-c2ccc(F)cc2)c2cnc3ccccc3c21,-3%,nt,nt,nt,-1%,nt,nt,nt,nt,nt,nt
O=S(=O)(NCc1ccccn1)C(F)(F)F,0%,1,1%,0,-11%,2.8µM*,2%[10.4 µM],1%,10%,6%,11%
COC(=O)c1ccc(NC(=O)CN(Cc2ccccc2)S(=O)(=O)c2ccc(Cl)cc2)cc1,2%,nt,nt,nt,2%,nt,nt,nt,nt,nt,nt
CN1CCN(CC(=O)Nc2ccc(S(=O)(=O)N(C)C)cc2)CC1,-2%,8,-10%,9,10%,14µM*,?,-10%,5%,-4%,1%
CCOc1ccc(CN2CCN(S(=O)(=O)c3ccc(NC(C)=O)cc3)CC2)cc1,15%,-15,1%,1,-10%,16µM*,?,1%,3%,7%,4%
NC(=O)c1ccc(/C=N/O)nc1,-7%,17,2%,-3,13%,18µM*,?,3%,3%,6%,2%
C=C1CCC[C@]2(C)C[C@H]3OC(=O)C(CNCCN(CC)CC)[C@H]3CC12 (stereo partly drawn),0%,3,-4%,-6,0%,16µM*,?,12%,1%,12%,8%
CN1CCN(C(=S)NC(=O)c2ccc(-c3ccccc3)cc2)CC1,-24%,19,-1%,-2,2%,18µM*,-11%[10.4 µM],2%,6%,12%,-5%
COC(=O)c1nnc(C(=O)N(C)Cc2ccccc2)c2[nH]c3ccccc3c12,nt,nt,nt,nt,nt,-3%,nt,nt,nt,nt,nt
O=C1[C@H]2[C@H]3[C@H](O)[C@H](O)C/C(=N/OCc4ccccc4)[C@H]3CC[C@@H]2C(=O)N1Cc1ccc2c(c1)OCO2,nt,nt,nt,nt,nt,-2%[12.9 µM],nt,nt,nt,nt,nt
Cc1ccc(NC(=O)CN2CCN(C)CC2)cc1Br,-2%,2,-4%,-1,2%,16µM*,?,2%,0%,3%,5%
COc1ccc(-c2noc(-c3ccc(Br)o3)n2)cc1OC,10%,6,1%,10,-15%,7%,nt,nt,nt,nt,nt
CCOC(=O)C(NCc1ccccc1OC)(NC(=O)CC)C(F)(F)F (stereo not drawn),0%,15,0%,-1,-13%,2%,nt,nt,nt,nt,nt
CC(=O)N1CCN(Cc2nc3cc(NC(=O)COc4cccc(C)c4)ccc3n2C)CC1,0%,-12,-1%,-1,-5%,20µM*,?,5%,-8%,11%,3%
CCCCc1nc2c(c3c1C[C@H](C)OC3)CN(C(=O)NCc1ccco1)CC2,nt,nt,5%[11.5 µM],nt,nt,0%[12.9 µM],nt,nt,nt,nt,nt
CCCCCSc1nc2c(cnn2-c2ccccc2)c(=O)[nH]1,-5%,20,1%,1,-4%,3%,nt,nt,nt,nt,nt
O=CN1CCN(C(=S)NC(=O)c2ccc(Cl)cc2)CC1,-4%,14,-5%,2,-16%,10µM*,-5%[38.3 µM],10%,2%,5%,-7%
OC(CNc1ccccc1)Cn1ccc2ccccc21 (stereo not drawn),-12%,4,1%,-2,nt,18µM*,?,-4%,-4%,1%,4%
COc1ccccc1NC(=S)N(Cc1ccc(C)cc1)Cc1ccccn1,-5%,50,-1%,-6,5%,18µM*,60%,-7%,6%,11%,18%
Cc1nnc(SCc2cc(=O)[nH]c(=S)[nH]2)s1,-22%,9,0%,-5,nt,7.9µM*,-25%,0%,5%,7%,13%
CCOc1cc(CN2CCN(S(=O)(=O)c3ccc(C)cc3)CC2)ccc1OC,-3%,nt,nt,nt,0%,nt,nt,nt,nt,nt,nt
SMILES,TbPYK inhibitor,Shiga toxin inh,LmPK inhibitor,Cycloheximide cs,Sm TGR block,Giardia FBPA inh-1,Giardia growth,Mammalian tox,Giardia FBPA inh-2,Rabbit FBPA inh,GAPDH counter
Cc1nc(N)sc1-c1csc(Nc2cccc(C(=O)O)c2)n1,-18%,-9,-2%,-1,?,18µM*,-23%,6%,?,32µM*,32µM*
Nc1ncnc(NNC(=O)CNC(=O)c2c(F)cccc2Cl)c1[N+](=O)[O-],0%,-15,1%,2,8%,16µM*,-16%,-3%,-2%,5%,0%
CCOC(=O)OCC1OC(C#CC(C)(C)C)C=CC1OC(=O)OCC (stereo not drawn),nt,nt,nt,nt,nt,1%[12.9 µM],nt,nt,nt,nt,nt
Cc1cc(C)c(-c2n[nH]c3c2C(c2ccccc2F)N(Cc2ccco2)C3=O)c(O)c1 (stereo not drawn),-5%,nt,nt,nt,-3%,nt,nt,nt,nt,nt,nt
CN(CCOc1ccccc1)CC(=O)Nc1ccc(S(=O)(=O)N2CCCC2)cc1,22%,8,-8%,-2,-8%,16µM*,?,1%,8%,12%,2%
Cc1c(N=Nc2c(O)[nH]c(=O)[nH]c2=O)c(=O)n(-c2ccccc2)n1C,4%,-1,-3%,1,-2%,16µM*,2%[10.4 µM],22%,-3%,-20%,-9%
CCOc1ccccc1CNC(=O)C1CCN(C(=O)N2CC(CC)Oc3ccc(C)cc32)CC1 (stereo not drawn),1%,nt,nt,nt,0%,nt,nt,nt,nt,nt,nt
COc1ccc2nc(NC(=O)c3ccccc3C(=O)O)sc2c1,-8%,-4,-2%,9,-5%,5%,nt,nt,nt,nt,nt
